This note sets out measurements from the supplement of paper PMC11219838.

Each structure is given as a SMILES string.

The test system of the first assay is Ditylenchus dipsaci. Put plainly: proportion of mobile D. dipsaci (mixed stage) relative to DMSO control (fraction of DMSO control); higher = more viable, less nematicidal, active = 0.86 or less; extreme values may be limits of the assay. The note with it: 60 µM; 5 days; temperature: 20 °C. In outline: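 Mobility values are relative to DMSO controls and are averages of two biological replicates. For each well of a 96-well plate, about 20 D. dipsaci worms, grown on pea plants in Gamborg B-5 agar and funnel-extracted into water, were dispensed in distilled water. Plates received pinned compound at 60 µM final with 0.6% v/v DMSO and were sealed and shaken at 200 rpm for 5 days at 20 °C before 2 µL 1 M NaOH was added and mobile worms were scored by microscope.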
As to `CNC(=O)O/N=C(\SC)C(=O)N(C)C` [oxamyl], the “proportion of mobile D. dipsaci” value is 1 (inactive). Same read-out and setting: with `O=C(NCCc1ncc(C(F)(F)F)cc1Cl)c1ccccc1C(F)(F)F` [fluopyram] the figure was 0 (active); with `CC[C@H](C)[C@H]1O[C@]2(C=C[C@@H]1C)C[C@@H]1C[C@@H](C/C=C(\C)[C@@H](O[C@H]3C[C@H](OC)[C@@H](O[C@H]4C[C@H](OC)[C@@H](O)[C@H](C)O4)[C@H](C)O3)[C@@H](C)/C=C/C=C3\CO[C@@H]4[C@H](O)C(C)=C[C@@H](C(=O)O1)[C@]34O)O2.CO[C@H]1C[C@H](O[C@H]2[C@H](C)O[C@@H](O[C@@H]3/C(C)=C/C[C@@H]4C[C@@H](C[C@]5(C=C[C@H](C)[C@@H](C(C)C)O5)O4)OC(=O)[C@@H]4C=C(C)[C@@H](O)[C@H]5OC/C(=C\C=C\[C@@H]3C)[C@]54O)C[C@@H]2OC)O[C@@H](C)[C@@H]1O` [abamectin], 0.727 (active); with `CC(C)NC(=O)N1CC(=O)N(c2cc(Cl)cc(Cl)c2)C1=O` [iprodione], 1 (inactive).

The next assay concerns Caenorhabditis elegans L1 (N2). Put plainly: survival and reproduction score of C. elegans L1 (0: 0-10 living worms, 1: 11-20, 2: 21-50, 3: >50, 4: overgrown) (score 0-4); higher = more worms, less nematicidal, active = 1 or less; extreme values may be limits of the assay. The following applies: 60 µM; 6 days; temperature: 20 °C. In outline:
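After compound was pinned to 60 µM final (0.6% v/v DMSO) into wells with roughly 20 synchronized C. elegans N2 L1s and E. coli HB101 in liquid NGM, the sealed 96-well plates were shaken at 200 rpm for 6 days at 20 °C. Under a dissection microscope, survival and reproduction were graded ordinally by living worms per well. A grade of 0 stood for 0–10 worms and 4 for overgrown, starved wells; two biological replicates were averaged.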
Turning to `O=C(Nc1ccccc1-c1nc(-c2ccncc2)no1)c1ccc(Cl)cc1`, the “survival and reproduction score” value was 4 (inactive). Consider `CCOc1ccc(-c2nc(-c3ccccc3C)no2)cc1`, for which the “survival and reproduction score” value was 4 (inactive). Still for that read-out and setting: the figure for `COc1ccc(CCC(=O)Nc2ccc(-c3noc(-c4ccccc4C)n3)cc2)cc1` is 4 (inactive); for `Cc1ccc(OCc2nc(-c3ccccn3)no2)cc1C` it is 4 (inactive); for `COc1ccc(C(=O)CSc2nnc(-c3cccc4ccccc34)o2)cc1` it is 4 (inactive).

Regarding `c1ccc(-c2nc(C3CCCCC3)no2)cc1`, the “survival and reproduction score” value was 0 (active). On the same count and under the same terms, the figure for `O=C(CSc1nnc(-c2ccccc2Cl)o1)Nc1nccs1` is 4 (inactive); for `N#Cc1ccccc1CSc1nnc(-c2ccncc2)o1` it is 4 (inactive); for `CC(=O)Nc1cccc(-c2nnc(SCc3ccc(F)cc3)o2)c1` it is 4 (inactive).

`COc1ccc(-c2nnc(SCC(=O)Nc3ccc(Cl)cc3C)o2)cc1`: the “survival and reproduction score” value was 4 (inactive). On the same count and under the same terms, the figure for `Cc1ccc(OC(C)c2nc(-c3cccnc3)no2)cc1` (stereo not drawn) is 4 (inactive). Regarding `C=CCOc1ccc(-c2nc(-c3cccnc3)no2)cc1`, the “survival and reproduction score” value is 0 (active). With `Clc1ccccc1OCc1nc(-c2cccs2)no1`, the “survival and reproduction score” value is 4 (inactive). For `COc1ccc(C(=O)Nc2ccc(-c3nnc(SCc4ccccc4)o3)cc2)cc1`, the “survival and reproduction score” value was 4 (inactive). Turning to `COc1ccc(Cl)cc1-c1nc(-c2ccccc2C)no1`, the “survival and reproduction score” value was 4 (inactive). `Cc1ccc(-c2nnc(SCC(=O)Nc3cc(C)c(C)cc3Br)o2)cc1`: the “survival and reproduction score” value is 4 (inactive). The same measure, in the same setting: with `Cc1ccc(OCc2nc(-c3ccc(Cl)cc3)no2)cc1` the figure was 4 (inactive). Still for that read-out and setting: the figure for `CNC(=O)O/N=C(\SC)C(=O)N(C)C` [oxamyl] is 4 (inactive); for `Cc1cc(OCc2nc(-c3ccc(NC(=O)c4ccc5c(c4)OCO5)cc3)no2)ccc1Cl` it is 4 (inactive); for `O=C(NCCc1ncc(C(F)(F)F)cc1Cl)c1ccccc1C(F)(F)F` [fluopyram] it is 0 (active). Consider `COc1nc(-c2ccc(C)cc2)ccc1-c1noc(C)n1`, for which the “survival and reproduction score” value is 4 (inactive). On the same count and under the same terms, the figure for `COc1nc(C)ccc1-c1noc(-c2ccccc2Cl)n1` is 4 (inactive); for `CCc1nc(-c2ccc(-c3ccccc3)nc2OC)no1` it is 4 (inactive); for `CC(Sc1nnc(-c2ccc(C(C)(C)C)cc2)o1)C(=O)Nc1nccs1` (stereo not drawn) it is 4 (inactive). Same read-out and setting: the figure for `CCOc1ccccc1-c1nc(-c2ccc(F)cc2)no1` is 4 (inactive). On the same count and under the same terms, the figure for `Cc1cc(OC(C)c2nc(-c3ccccn3)no2)ccc1Cl` (stereo not drawn) is 2 (inactive); for `Cc1ccc(-c2noc(-c3cccc(Br)c3)n2)cc1` it is 4 (inactive); for `COc1ccc(-c2nnc(SCC(=O)Nc3ccccc3F)o2)cc1` it is 4 (inactive). For `Cc1ccccc1OCc1nc(-c2ccc(NC(=O)c3ccc(Br)o3)cc2)no1`, the “survival and reproduction score” value was 4 (inactive).

With `CC[C@H](C)[C@H]1O[C@]2(C=C[C@@H]1C)C[C@@H]1C[C@@H](C/C=C(\C)[C@@H](O[C@H]3C[C@H](OC)[C@@H](O[C@H]4C[C@H](OC)[C@@H](O)[C@H](C)O4)[C@H](C)O3)[C@@H](C)/C=C/C=C3\CO[C@@H]4[C@H](O)C(C)=C[C@@H](C(=O)O1)[C@]34O)O2.CO[C@H]1C[C@H](O[C@H]2[C@H](C)O[C@@H](O[C@@H]3/C(C)=C/C[C@@H]4C[C@@H](C[C@]5(C=C[C@H](C)[C@@H](C(C)C)O5)O4)OC(=O)[C@@H]4C=C(C)[C@@H](O)[C@H]5OC/C(=C\C=C\[C@@H]3C)[C@]54O)C[C@@H]2OC)O[C@@H](C)[C@@H]1O` [abamectin], the “survival and reproduction score” value was 0 (active). Consider `Cc1ccc(SCc2nc(-c3ccccc3)no2)cc1`, for which the “survival and reproduction score” value was 4 (inactive).

`Cc1ccc(-c2noc(-c3cccc(C)c3)n2)cc1`: the “survival and reproduction score” value was 0 (active). Same read-out and setting: the figure for `O=C(CSc1nnc(-c2ccco2)o1)Nc1cccc(C(F)(F)F)c1` is 4 (inactive); for `CCSc1nnc(-c2ccc(Cl)cc2)o1` it is 0 (active); for `Cn1c(SCc2ccc(Cl)cc2)nnc1-c1ccco1` it is 4 (inactive). As for `CC(C)NC(=O)N1CC(=O)N(c2cc(Cl)cc(Cl)c2)C1=O` [iprodione], the “survival and reproduction score” value was 4 (inactive). In the case of `Fc1ccc(OCc2nc(-c3ccc(Cl)cc3)no2)cc1`, the “survival and reproduction score” value is 4 (inactive).

For `CCn1c(SCc2ccc(OC)cc2)nnc1-c1ccco1`, the “survival and reproduction score” value is 4 (inactive).

In the case of `COc1ccc(NC(=O)CSc2nnc(-c3ccccc3)o2)cc1`, the “survival and reproduction score” value was 4 (inactive).
